The text below walks through data of PubChem BioAssay (NCI).

The structures appear in SMILES notation. Values joined by “and” are separate entries in the source; they are usually repeats but may differ in a detail not shown here. Equal values may be shown once. This is part of a sample that, as a whole, favours compounds with a hit. Of some 83,000 tested, about 20% had one in any assay.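 Negative percent growth values reflect cell death: -40 means 40% of the cells present at the start died, and -100 means all died.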 Active and inactive are the calls of the source. How the source made its calls: active means growth percent below 10; inactive means the rest.

In the assay the test system is MDA-MB-468 breast. Nature of the assay: NCI-60 one-dose screen, 48 h (100 = growth as untreated, 0 = no growth, -100 = all killed). The following applies: 10 µM unless noted.
In the case of `O=C(Nc1ncc(Cc2ccccc2)s1)c1cc(-c2ccccc2)nc2ccccc12`, the growth was 103% (inactive).

For the compound `NNCCc1ccc(NC(=O)CCCc2ccc(C(=O)Nc3ccccc3N)cc2)cc1`, the growth was 72.9% (inactive).

Consider `O=C(NCO)c1ccccc1`, for which the growth was 110% (inactive).

Turning to `COc1cc(CNCCCN2C(=O)c3ccc4c5c(ccc(c35)C2=O)C(=O)N(CCCNCc2cc(OC)c(OC)c(OC)c2)C4=O)cc(OC)c1OC`, the growth was -93.3% (active).

Take `O=S(=O)(CCN1CCOCC1)Nc1cc(-c2ccc3ncnc(Nc4ccc(F)c(Cl)c4)c3c2)cnc1Cl`: the growth is -34.4% (active).

Consider `COC(=O)CC/C(C)=N\Nc1ccc([N+](=O)[O-])cc1`, for which the growth is 71.1% (inactive).

In the case of `COc1ccc(C(O)(CCC(C)C)C(CN2CCOCC2)c2ccc(Cl)cc2)cc1` (configuration not stated), the growth is 80.6% (inactive).

For `O=C(/C=C/c1cccc(B(O)O)c1)c1cccc(B(O)O)c1`, the growth is -84.9% (active).

In the case of `CCOC(=O)c1ccc(N(C=O)CCC(=O)CCl)cc1`, the growth was 40.3% (inactive).

Turning to `CC(C)NC(=O)N/C=C(\C#N)C(N)=O`, the growth is 93.6% (inactive).

`[O-][n+]1c(Cl)cc(Cl)c2ccccc21`: the growth is 123% (inactive).

Turning to `CCc1nn2c(C)cc(C)nc2c1Cc1ccc(/C=C/CN2CCN(CCOCCOCCN3CCN(C/C=C/c4ccc(Cc5c(CC)nn6c(C)cc(C)nc56)cc4)CC3)CC2)cc1`, the growth is -6.16% (active).

On to `Nc1cccc2cccc(O)c12`, for which the growth was 82.6% (inactive).

Take `Cc1cc(Cl)ccc1Nc1nc(C(F)(F)F)ccc1C(=O)N/N=C/c1ccccc1Cl`: the growth was 6.05% (active).

As for `Clc1ccc(Nc2ccnc(N3CCN(c4ccnc5cc(Cl)ccc45)CC3)n2)cc1`, the growth is 39.4% (inactive).

With `O=C(N/N=C/C=C\c1ccccc1)C(=O)N/N=C/C=C/c1ccccc1`, the growth was 105% (inactive).

Consider `C/C(=N\NC(=O)c1ccncc1)c1ccccc1O`, for which the growth is 13.1% (inactive) and 22.6% (inactive).

`O=C(N/N=C/C=C/c1ccc([N+](=O)[O-])o1)c1cc2ccccc2cc1O`: the growth was -65% (active).

In the case of `COc1ccc(-c2nc3cc(C(=O)NCc4ccccc4)ccc3n2C2CCCCC2)cc1`, the growth was 98.4% (inactive).

In the case of `CC(C)Cc1ccc([C@H](C)C(=O)O)cc1`, the growth is 113% (inactive).

As to `CC1Cc2c(ncn3c(-c4ccc(F)cc4)nnc23)N(C)c2ccccc21` (configuration not stated), the growth is 66% (inactive).

For `COc1ccc(-c2ccc(-c3ccc(C(=N)N)o3)o2)cc1`, the growth was 15.3% (inactive).

For `O=C(/C=C/C12c3ccccc3C(c3ccccc31)C1C(=O)NC(=O)C12)c1ccc(Br)cc1` (configuration not stated), the growth was 42.7% (inactive).

For `COc1cc(-c2cc(-c3cc(OC)c(OC)c(OC)c3)nc3nc(N)[nH]c(=O)c23)ccc1Oc1ccnc2cc(Cl)ccc12`, the growth is 15.9% (inactive).

For `CNC(=O)c1cc(Oc2ccc3nc(NC(=O)Nc4cc(C(F)(F)F)cc(C(F)(F)F)c4)sc3c2)ccn1`, the growth is -31.1% (active).

With `COc1ccc(NC(=O)CSc2nnc(-c3ccc4nc(-c5ccccc5)[nH]c4c3)o2)cc1`, the growth was 95.5% (inactive).

Take `Cc1[nH]c(C(=O)Nc2ccccc2OC2CCN(CCN3CCOCC3)CC2)c(Cl)c1Cl`: the growth was 91.6% (inactive).

`COc1ccc(C2c3ccc4ccccc4c3Oc3ncn(CCCn4ccnc4)c(=N)c32)cc1OC` (configuration not stated): the growth was 47.5% (inactive).

As to `COc1ccc(C(=O)/C=C/c2ccc(Oc3nc(NCCO)nc(N4CCOCC4)n3)c(OC)c2)cc1`, the growth is 63.4% (inactive).

On to `Cc1ccc(-c2cnc3sc(C(=O)NCCc4ccccc4)c(C)n23)cc1`, for which the growth is 93.1% (inactive).

In the case of `COc1ccc2nc(NC(=O)c3cccnc3Nc3cc(OC)c(OC)c(OC)c3)sc2c1`, the growth was 60.3% (inactive).

Take `CCN1/C(=C/C=C/c2n(-c3ccccc3)c3ccc(-c4nc5ccccc5s4)cc3[n+]2CC)N(c2ccccc2)c2ccc(-c3nc4ccccc4s3)cc21`: the growth was 8.94% (active).

`C=C(C)[C@@H]1CC[C@]2(CNCCO)CC[C@]3(C)[C@H](CC[C@@H]4[C@@]5(C)CCC(N)[C@@](C)(CO)[C@@H]5CC[C@]43C)[C@@H]12` (some centres not stated): the growth is -86.8% (active).

Turning to `COc1ccc(OC)c([C@H]2c3[nH]c4ccccc4c3C[C@H]3C(=O)N(CCCCCCC(=O)NO)CC(=O)N23)c1`, the growth was 74.9% (inactive).

In the case of `CN1CCCC1=Nc1ccccc1`, the growth was 107% (inactive).

On to `CCOC(=O)CC(c1ccccc1)C(C#N)c1ccccc1` (configuration not stated), for which the growth is 101% (inactive).

On to `OC(c1cc(-c2ccc(C(F)(F)F)cc2)nc(-c2ccc(C(F)(F)F)cc2)c1)C1CCCCN1` (configuration not stated), for which the growth is -85.1% (active).
